# Experimental data published in PubChem BioAssay (NCATS).
# “And” between values parts separate entries of the source, which are not always exact repeats. Equal values may be shown once. Results filed as inconclusive are left out. Entries that show only a call come without a potency. The source made the active and inactive calls. Unless noted, calls follow the shape of the dose curve; as a rule, active = well fitted curve in the direction sought with a large enough effect; inconclusive = small, poorly fitted or top-dose-only effect, or another doubt; inactive = no such curve, though single readings can be large; an effect the other way counts as inactive or inconclusive.
# Columns and labels:
# [1] = target: Voltage-gated inwardly rectifying potassium channel KCNH2 (Homo sapiens) (UniProt Q12809); experiment: qHTS Assay for Small Molecule Inhibitors of the Human hERG Channel Activity (AID 588834);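 also: top concentration of the series differs between compounds; lower thallium flux fluorescence means stronger hERG block; nearly all actives have a fitted effect of over 50% in size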
# Voltage-gated inwardly rectifying potassium channel KCNH2 (Homo sapiens), sequence (Q12809 whole entry, looked up): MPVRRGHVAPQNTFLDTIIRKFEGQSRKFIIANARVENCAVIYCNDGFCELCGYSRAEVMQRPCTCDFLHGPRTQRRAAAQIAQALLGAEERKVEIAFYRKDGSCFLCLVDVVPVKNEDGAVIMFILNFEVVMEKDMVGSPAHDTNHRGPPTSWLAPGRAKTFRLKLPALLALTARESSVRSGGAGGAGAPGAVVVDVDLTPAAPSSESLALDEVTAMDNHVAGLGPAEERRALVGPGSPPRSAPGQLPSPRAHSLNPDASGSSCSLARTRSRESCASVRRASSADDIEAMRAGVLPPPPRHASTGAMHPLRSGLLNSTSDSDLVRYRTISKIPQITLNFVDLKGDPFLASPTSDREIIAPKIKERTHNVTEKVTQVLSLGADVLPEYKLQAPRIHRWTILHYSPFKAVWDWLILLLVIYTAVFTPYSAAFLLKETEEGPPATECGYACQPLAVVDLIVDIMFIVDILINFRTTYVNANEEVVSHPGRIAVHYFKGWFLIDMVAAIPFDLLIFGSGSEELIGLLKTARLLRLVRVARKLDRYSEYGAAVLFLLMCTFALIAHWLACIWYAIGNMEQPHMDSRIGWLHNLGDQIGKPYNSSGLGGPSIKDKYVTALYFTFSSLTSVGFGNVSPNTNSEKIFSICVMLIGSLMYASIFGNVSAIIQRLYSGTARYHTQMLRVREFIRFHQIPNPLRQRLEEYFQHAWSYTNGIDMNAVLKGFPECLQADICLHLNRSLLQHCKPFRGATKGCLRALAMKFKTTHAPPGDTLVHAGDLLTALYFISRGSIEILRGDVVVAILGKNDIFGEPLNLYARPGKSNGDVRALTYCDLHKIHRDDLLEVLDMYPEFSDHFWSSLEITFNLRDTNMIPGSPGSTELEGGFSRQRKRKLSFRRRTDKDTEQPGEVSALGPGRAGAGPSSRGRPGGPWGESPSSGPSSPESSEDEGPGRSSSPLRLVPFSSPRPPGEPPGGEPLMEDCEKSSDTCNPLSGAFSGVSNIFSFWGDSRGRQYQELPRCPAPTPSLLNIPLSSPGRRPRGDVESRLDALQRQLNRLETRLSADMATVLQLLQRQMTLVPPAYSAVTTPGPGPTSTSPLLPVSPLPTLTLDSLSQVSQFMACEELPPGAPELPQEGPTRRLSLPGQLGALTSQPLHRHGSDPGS
# Method in brief: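 hERG-BacMam U2OS, 2000 cells/well; 0.7X FluxOR loading 1 hr RT dark; cpd ~10 min 37 °C; stim buffer; FDSS fluorescence 2 min @ 1 s; AC50 Hill fit.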
# [2] = target: Luciferin 4-monooxygenase (Photinus pyralis) (UniProt P08659); experiment: Biochemical firefly luciferase enzyme assay for NPC (AID 624030);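 also: purified P. pyralis luciferase at 10 nM with luciferin and ATP substrate; nearly all actives have a fitted effect of over 70% in size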
# Luciferin 4-monooxygenase (Photinus pyralis), sequence (P08659 whole entry, looked up): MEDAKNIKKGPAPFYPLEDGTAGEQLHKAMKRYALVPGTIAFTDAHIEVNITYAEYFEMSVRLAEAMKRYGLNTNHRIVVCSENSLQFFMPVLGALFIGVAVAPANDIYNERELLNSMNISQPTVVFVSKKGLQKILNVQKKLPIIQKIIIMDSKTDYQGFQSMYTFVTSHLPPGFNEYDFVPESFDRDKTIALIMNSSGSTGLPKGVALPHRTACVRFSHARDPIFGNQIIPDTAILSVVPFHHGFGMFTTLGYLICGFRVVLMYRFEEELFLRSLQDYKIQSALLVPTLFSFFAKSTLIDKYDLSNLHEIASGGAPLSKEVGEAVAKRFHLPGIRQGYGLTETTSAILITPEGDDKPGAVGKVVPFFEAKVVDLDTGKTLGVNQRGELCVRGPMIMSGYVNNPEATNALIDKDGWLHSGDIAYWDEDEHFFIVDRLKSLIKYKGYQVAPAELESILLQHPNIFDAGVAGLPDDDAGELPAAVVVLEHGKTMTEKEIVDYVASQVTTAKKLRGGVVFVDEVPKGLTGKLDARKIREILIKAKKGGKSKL
# Method in brief: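 Counter-screen for direct inhibition of the luciferase enzyme by approved-drug library compounds, run at 10 nM enzyme in 50 mM Tris acetate (final). Luminescence was read within 5 min of enzyme-buffer addition and normalized to PTC124 versus DMSO (0%).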
# [3] = S16 Schwann cell viability assay (CellTiter-Glo assay) (AID 624031);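 also: cellular ATP luminescence as a viability measure; nearly all actives have a fitted effect of over 70% in size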
# Method in brief: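 Native S16 rat Schwann cells in DMEM/10% FBS without phenol red were incubated overnight, then exposed to compounds for 24 h at 37 °C/5% CO2. Viability was read as ATP luminescence (CellTiter-Glo), normalized to no-cell wells and DMSO (0%).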
# [4] = S16 Schwann cell PMP22 intronic element firefly luciferase assay (AID 624032); also: nearly all actives have a fitted effect of over 30% in size
# Method in brief: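 Rat S16 Schwann cells stably carrying a PMP22 intronic element-driven Fluc reporter were seeded overnight, then exposed to compounds for 24 h at 37 °C. Luminescence was normalized to PTC124 (positive control) and DMSO (0% activity).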
# [5] = target: Glutaminase kidney isoform, mitochondrial (Homo sapiens) (UniProt O94925); experiment: qHTS for Inhibitors of Glutaminase (GLS): LOPAC Validation (AID 624146);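 also: glutamate product detected by oxidase and peroxidase coupled Amplex red fluorescence gain; nearly all actives have a fitted effect of over 60% in size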
# Glutaminase kidney isoform, mitochondrial (Homo sapiens), sequence (O94925 whole entry, looked up, canonical isoform): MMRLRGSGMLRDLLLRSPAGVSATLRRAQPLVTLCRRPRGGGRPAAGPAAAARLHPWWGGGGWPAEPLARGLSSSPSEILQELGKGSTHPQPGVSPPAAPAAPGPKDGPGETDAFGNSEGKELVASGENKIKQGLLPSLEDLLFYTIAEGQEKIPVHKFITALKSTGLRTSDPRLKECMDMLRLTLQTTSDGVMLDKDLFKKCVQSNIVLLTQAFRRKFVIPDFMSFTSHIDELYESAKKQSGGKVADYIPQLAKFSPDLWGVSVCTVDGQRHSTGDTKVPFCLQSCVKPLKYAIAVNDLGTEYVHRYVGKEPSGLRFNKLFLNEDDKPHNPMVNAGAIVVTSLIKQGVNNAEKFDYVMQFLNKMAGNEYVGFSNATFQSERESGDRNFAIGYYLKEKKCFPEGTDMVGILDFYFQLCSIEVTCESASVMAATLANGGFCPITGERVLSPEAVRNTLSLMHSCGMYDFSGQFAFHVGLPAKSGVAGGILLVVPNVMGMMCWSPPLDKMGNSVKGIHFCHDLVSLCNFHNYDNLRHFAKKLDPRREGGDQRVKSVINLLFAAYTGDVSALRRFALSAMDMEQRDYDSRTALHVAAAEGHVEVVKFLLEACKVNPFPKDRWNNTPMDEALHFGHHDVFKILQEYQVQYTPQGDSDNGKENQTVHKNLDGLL
# Method in brief: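 hKGA in 45 mM KH2PO4 (pH 8.2), 0.02% Tween-20 with compound, then 1mM L-Glutamine (stock as added) plus glutamate oxidase/HRP/Amplex red coupling mix. Fluorescence read initially and after 30 min at RT; signal change reflects glutamate formation.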
# [6] = target: Glucagon-like peptide 1 receptor (Homo sapiens) (UniProt P43220); experiment: qHTS of GLP-1 Receptor Agonists: LOPAC Validation (AID 624148);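 also: higher luminescence signal means agonism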
# Glucagon-like peptide 1 receptor (Homo sapiens), sequence (P43220 whole entry, looked up): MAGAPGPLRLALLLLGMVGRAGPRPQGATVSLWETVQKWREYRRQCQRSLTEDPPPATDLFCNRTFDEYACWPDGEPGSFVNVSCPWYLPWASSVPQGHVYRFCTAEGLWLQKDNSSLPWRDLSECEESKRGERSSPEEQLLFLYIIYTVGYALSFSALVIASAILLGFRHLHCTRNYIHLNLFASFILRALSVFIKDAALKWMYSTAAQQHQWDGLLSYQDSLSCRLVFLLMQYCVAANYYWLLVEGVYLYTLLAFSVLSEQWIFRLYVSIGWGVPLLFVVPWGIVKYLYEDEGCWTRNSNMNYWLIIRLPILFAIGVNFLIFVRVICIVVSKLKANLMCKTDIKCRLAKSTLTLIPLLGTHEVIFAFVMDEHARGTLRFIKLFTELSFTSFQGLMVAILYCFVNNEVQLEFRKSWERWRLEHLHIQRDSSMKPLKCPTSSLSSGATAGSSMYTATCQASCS
# Method in brief: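 HEK293 cells stably co-expressing a cAMP-responsive luciferase reporter and a hypersensitive GLP-1R were plated 12 h at 37 °C and exposed to compounds for 4-6 hr at 37 °C, 5% CO2. Luminescence was read 12 min after adding detection reagent.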
# [7] = qHTS of Nrf2 Activators: LOPAC Validation (AID 624149)
# Method in brief: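 Luminescence read-out of ARE-luciferase activation: AREc32_Fluc cells treated with compounds for 24 hr at 37 deg C, then lysed with Steady-Glo for 30 min at room temperature before reading.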
# [8] = HTS Assay for Allosteric Antagonists of the Human D2 Dopamine Receptor: Hit Validation in HTRF (AID 624455);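 also: stable D1 dopamine receptor cell line scored for blocking the D1 response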
# Method in brief: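 First, antagonism was screened by calcium flux in a force-coupled, inducible Hek293 Trex D2 line challenged with EC80 dopamine. Hits then went into an HTRF assay in cells stably expressing D1, testing inhibition of the D1 response.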
# [9] = qHTS assay for small molecule agonists of retinoid X receptor alpha signaling (AID 588544; calls by dose curve); conditions: HEK293T RXRa-UAS-bla, beta-lactamase reporter, 18 h; 530 nm emission
# [10] = target: Retinoic acid receptor RXR-alpha (Homo sapiens) (UniProt P19793); experiment: as above
# Retinoic acid receptor RXR-alpha (Homo sapiens), sequence (P19793 whole entry, looked up): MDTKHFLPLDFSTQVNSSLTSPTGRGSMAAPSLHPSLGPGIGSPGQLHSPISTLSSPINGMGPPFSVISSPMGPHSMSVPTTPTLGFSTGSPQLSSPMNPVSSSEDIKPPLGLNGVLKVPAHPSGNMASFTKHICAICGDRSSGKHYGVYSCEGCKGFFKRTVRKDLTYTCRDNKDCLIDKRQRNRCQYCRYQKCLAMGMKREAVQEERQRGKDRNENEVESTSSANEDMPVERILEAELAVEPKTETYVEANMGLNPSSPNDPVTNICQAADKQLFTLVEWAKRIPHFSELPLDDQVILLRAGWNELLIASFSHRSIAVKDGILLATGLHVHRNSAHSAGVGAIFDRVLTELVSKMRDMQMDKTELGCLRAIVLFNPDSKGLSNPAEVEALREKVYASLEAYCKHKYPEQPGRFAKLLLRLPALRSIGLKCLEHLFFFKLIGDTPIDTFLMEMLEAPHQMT
# [11] = target: Thyroid hormone receptor beta (Homo sapiens) (UniProt P10828); experiment: qHTS assay for small molecule agonists of thyroid hormone receptor beta signaling (AID 588545; calls by dose curve)
# Thyroid hormone receptor beta (Homo sapiens), sequence (P10828 whole entry, looked up): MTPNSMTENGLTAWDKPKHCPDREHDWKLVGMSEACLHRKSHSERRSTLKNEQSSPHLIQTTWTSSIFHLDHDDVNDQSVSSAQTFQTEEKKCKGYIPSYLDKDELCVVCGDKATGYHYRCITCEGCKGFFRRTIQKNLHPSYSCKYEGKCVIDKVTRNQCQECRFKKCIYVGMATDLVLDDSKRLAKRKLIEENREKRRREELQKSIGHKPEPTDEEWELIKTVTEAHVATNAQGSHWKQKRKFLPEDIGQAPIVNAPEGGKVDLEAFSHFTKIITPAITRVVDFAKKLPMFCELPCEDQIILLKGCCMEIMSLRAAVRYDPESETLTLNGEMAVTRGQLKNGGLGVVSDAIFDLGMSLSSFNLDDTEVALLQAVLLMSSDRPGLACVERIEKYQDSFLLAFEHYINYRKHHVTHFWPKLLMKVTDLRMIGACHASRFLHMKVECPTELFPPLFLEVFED
# Method in brief: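 TR-UAS-bla GripTite HEK 293 cells (2500/well, medium with 2% charcoal/dextran FBS) were treated in agonist mode for 18 h at 37 C, titrated. Beta-lactamase was read by CCF4 ratio after 2 h; normalized to 10 nM T3 (100%) and DMSO, Hill-fitted for EC50 and efficacy.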
# [12] = target: Thyroid hormone receptor beta (Homo sapiens) (UniProt P10828); experiment: qHTS assay for small molecule antagonists of thyroid hormone receptor beta signaling (AID 588547; active = well fitted inhibition curve with a large enough effect in the signal ratio, with a control signal flat, not every such curve was filed as active; the % refers to the signal ratio;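 also: cells stimulated with 0.4 nM T3 agonist during compound exposure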); conditions: TR-UAS-bla HEK293, beta-lactamase ratio, antagonist mode, 18 h
# Method in brief: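 TR-UAS-bla GripTite HEK293 cells in 2% charcoal/dextran FBS medium were preincubated 4 h at 37 C, given compound (0.59 nM to 92 uM) plus 0.4 nM T3 (final) for 18 h, then CCF4 for 2 h at RT; Hill fit gave IC50.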
# [13] = qHTS assay for small molecule antagonists of retinoid X receptor alpha signaling (AID 588546; active = well fitted inhibition curve with a large enough effect in the signal ratio, with a control signal flat, not every such curve was filed as active; the % refers to the signal ratio;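 also: cells stimulated with 9-cis-retinoic acid as agonist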); conditions: HEK293T RXRa-UAS-bla, beta-lactamase ratio, antagonist mode; measured here: W530 green channel, cytotoxicity proxy
# Method in brief: (§1)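 Beta-lactamase reporter inhibition, read as CCF4 fluorescence ratio (ex 405, em 460/530 nm) after 2 h at RT. HEK293T UAS-bla cells, 2500/well, were stimulated with 9-cis-RA at 500 or 100 nM final alongside test compound for 18 h at 37 C.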
# [14] = target: Retinoic acid receptor RXR-alpha (Homo sapiens) (UniProt P19793); experiment: as above; conditions: HEK293T RXRa-UAS-bla, beta-lactamase ratio, antagonist mode
# Method in brief: as §1
# [15] = S16 Schwann cell PMP22 intronic element beta-lactamase assay (AID 624044; calls by dose curve; also: nearly all actives have a fitted effect of over 15% in size)
# Method in brief: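 Rat S16 Schwann cells with beta-Lac driven by a PMP22 intronic element, compound-treated 24 h at 37 °C. LiveBLAzer FRET B/G read: 460 nm normalized to potassium clavulanate vs DMSO; 535 nm FRET as viability; concentration-effect curves classified.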
# [16] = qHTS for Inhibitors of the vitamin D receptor (VDR): Hit Validation using a Texas Red Assay (AID 602201); conditions: VDR coregulator binding, Texas Red fluorescence polarization; agonist-bound VDR ligand-binding domain; also: potency is read from the fitted curve at half-maximal effect
# Method in brief: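 Fluorescence polarization (Ex 595/Em 615 nm) of Texas Red (7 nM) with 1.5 uM VDR-LBD and LG19078 (final concentrations). Compounds were incubated for 2 hours at room temperature.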
# [17] = qHTS Assay for Identification of Small Molecule Antagonists for NFkB Signaling Pathway. (AID 624479; calls by dose curve;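 also: pathway stimulated with TNF alpha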; also: potency is read from the fitted curve at half-maximal effect)
# [18] = Cell Proliferation Assay against the TMD8 Cell Line (AID 651645); conditions: TMD8 DLBCL cell line proliferation/viability; at 46.1 µM (top of the series) unless noted;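 also: cells exposed to compound for 48 h before reading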
# Method in brief: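 500 TMD8 cells/well, RPMI + Glutamax, no phenol red, 5% FBS; cpd added immediately; 48 h, 37C, 5% CO2; CellTiter-Glo, luminescence. Controls: DMSO = 100%, bortezomib 9.2 uM final = 0%.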
# [19] = Cell Proliferation Assay against the HBL1 Cell Line (AID 651646); conditions: HBL1 DLBCL cells; at 46.1 µM (top of the series) unless noted;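 also: cells exposed to compound for 48 h before reading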
# Method in brief: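 500 log-phase HBL1 cells per well in phenol red-free RPMI with 5% FBS were treated with compounds for 48 h at 37 °C, 5% CO2. Viability was read by CellTiter-Glo luminescence, normalized to DMSO (100%) and 9.2 uM bortezomib final (0%).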
# [20] = Cytotoxicity counterscreen for NFkB agonists and antagonists (AID 624476);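 also: cells exposed to compound for 48 hours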; also: potency is read from the fitted curve at half-maximal effect
smiles,measurement,setting,value
COc1ccccc1N1CCN(CCCNc2cc(=O)n(C)c(=O)n2C)CC1,Potency,[1],inactive
same,Potency,[2],inactive
same,Potency,[3],inactive
same,Potency,[4],inactive
same,Potency,[5],inactive
same,outcome,[6],inactive
same,outcome,[7],inactive
same,outcome,[8],inactive
O=c1c(O)c(-c2ccc(O)cc2)oc2cc(O)cc(O)c12,max response,[9],23%
same,outcome,[10],inactive
same,outcome,[11],inactive
same,activity change % (negative = inhibition),[12],0.335% (inactive) and 4.17% (inactive)
CCn1cc(C(=O)O)c(=O)c2ccc(C)nc21,outcome,[11],inactive
same,max response,[13],14% and -13.8%
same,max response,[14],-0.374% (inactive) and 6.98% (inactive)
same,activity change % (negative = inhibition),[12],17.4% (inactive) and 3.09% (inactive)
same,Potency,[2],inactive
same,Potency,[3],inactive
same,Potency,[4],inactive
same,Potency,[5],inactive
same,outcome,[6],inactive
same,outcome,[8],inactive
O=c1cc(-c2ccccc2)oc2cc(O)cc(O)c12,outcome,[11],inactive
CCCNC(=O)NS(=O)(=O)c1ccc(Cl)cc1,max response,[9],2.79% and 10.5%
same,outcome,[10],inactive
same,outcome,[11],inactive
same,max response,[13],-1.39% and 4.27%
same,max response,[14],15% (inactive) and -16.7% (inactive)
same,activity change % (negative = inhibition),[12],15.7% (inactive) and -17.5% (inactive)
same,Potency,[1],inactive
same,Potency,[2],inactive
same,Potency,[3],inactive
same,Potency,[4],inactive
same,Potency,[5],inactive
same,outcome,[6],inactive
same,outcome,[7],inactive
same,outcome,[8],inactive
CC(=O)c1ccc(S(=O)(=O)NC(=O)NC2CCCCC2)cc1,max response,[9],0.432% and 9.79%
same,outcome,[10],inactive
same,outcome,[11],inactive
same,max response,[13],-6.48% and 24.9%
same,max response,[14],-4.66% (inactive) and -24.2% (inactive)
same,activity change % (negative = inhibition),[12],-3.97% (inactive) and -18% (inactive)
same,Potency,[1],inactive
same,Potency,[2],inactive
same,Potency,[3],inactive
same,Potency,[4],inactive
same,Potency,[5],inactive
same,outcome,[6],inactive
same,outcome,[7],inactive
same,outcome,[8],inactive
O=c1[nH]cnc2c1ncn2[C@H]1CC[C@@H](CO)O1,max response,[9],0.954% and -9.72%
same,outcome,[10],inactive
same,outcome,[11],inactive
same,max response,[13],-5.91%
same,max response,[14],9.86% (inactive)
same,activity change % (negative = inhibition),[12],9.23% (inactive)
same,Potency,[1],inactive
same,Potency,[2],inactive
same,Potency,[3],inactive
same,Potency,[4],inactive
same,Potency,[15],inactive
CCN1CCC[C@H]1CNC(=O)c1cc(S(N)(=O)=O)ccc1OC,Potency,[1],inactive
same,Potency,[2],inactive
same,Potency,[3],inactive
same,Potency,[4],inactive
same,Potency,[5],inactive
same,outcome,[6],inactive
same,outcome,[7],inactive
same,outcome,[8],inactive
CC1(C)O[C@H]2C[C@@H]3[C@H]4CCC5=CC(=O)C=C[C@]5(C)[C@@]4(F)[C@@H](O)C[C@]3(C)[C@]2(C(=O)CO)O1,Potency,[1],inactive
same,Potency,[2],inactive
same,Potency,[3],inactive
same,Potency,[4],inactive
same,Potency,[15],inactive
NCCS,Potency,[1],inactive
same,Potency,[2],inactive
same,Potency,[3],inactive
same,Potency,[4],inactive
same,Potency,[5],inactive
same,outcome,[6],inactive
same,outcome,[7],inactive
same,outcome,[8],inactive
Cc1cnc(C(=O)O)c[n+]1[O-],Potency,[1],inactive
same,Potency,[2],inactive
same,Potency,[3],inactive
same,Potency,[4],inactive
CCCCC1C(=O)N(c2ccccc2)N(c2ccccc2)C1=O,max response,[9],4.5% and 6.7%
same,outcome,[10],inactive
same,outcome,[11],inactive
same,max response,[13],1.64% and -10.6%
same,max response,[14],0.963% (inactive) and -0.138% (inactive)
same,activity change % (negative = inhibition),[12],6.78% (inactive)
same,Potency,[1],inactive
same,Potency,[2],inactive
same,Potency,[3],inactive
same,Potency,[4],inactive
same,Potency,[5],inactive
same,outcome,[6],inactive
same,outcome,[7],inactive
same,outcome,[8],inactive
O=C(O)c1cc(O)c2c(c1)C(=O)c1cccc(O)c1C2=O,outcome,[11],inactive
same,Potency,[1],inactive
CCN(CC)CCOC(=O)c1ccc(N)cc1,Potency,[1],inactive
same,Potency,[2],inactive
same,Potency,[3],inactive
same,Potency,[4],inactive
same,Potency,[5],inactive
same,outcome,[6],inactive
same,outcome,[7],inactive
same,outcome,[8],inactive
CC1(C)CCC2=C(O1)c1ccccc1C(=O)C2=O,Potency,[16],14.1 µM (active)
O=C(Nc1ccccc1-c1cn2c(CN3CCNCC3)csc2n1)c1cnc2ccccc2n1,Potency,[17],inactive
same,viability (% of control),[18],2.49%
same,"viability, percent of control",[19],2.43%
OC[C@H]1O[C@@H](n2cnc3c2NC=NC[C@@H]3O)C[C@H]1O,Potency,[20],inactive
same,Potency,[17],inactive
same,viability (% of control),[18],95.3%
same,"viability, percent of control",[19],105%
COc1cc2nc(-c3ccc(N4CCN(C)CC4)cc3)nc(NCCN3CCOCC3)c2cc1OC,Potency,[17],inactive
same,viability (% of control),[18],1.8%
same,"viability, percent of control",[19],5.66%
Cc1nc(N)sc1-c1ccnc(Nc2ccc(N3CCOCC3)cc2)n1,Potency,[20],inactive
same,Potency,[17],2.66 µM (active)
same,viability (% of control),[18],4.33%
same,"viability, percent of control",[19],24.4%
COc1ccc(C2CC(c3ccccc3)=NN2c2ccc(S(N)(=O)=O)cc2)cc1 (configuration not stated),Potency,[17],inactive
same,viability (% of control),[18],13.6%
same,"viability, percent of control",[19],5.45%
c1ccc2c(-c3cnn4cc(-c5ccc(N6CCNCC6)cc5)cnc34)ccnc2c1,Potency,[17],18.8 µM (active)
same,viability (% of control),[18],0.905%
same,"viability, percent of control",[19],3.84%
CCOC(CN1C(=O)[C@](CC(=O)Nc2ccc(C)cc2)(NC(=O)Nc2ccc(C)cc2)c2ccccc21)OCC,Potency,[17],18.8 µM (active)
same,viability (% of control),[18],16.8%
same,"viability, percent of control",[19],4.35%
COc1cccc2c1CCCC2CCCN1CCN(C2CCCCC2)CC1 (configuration not stated),Potency,[20],inactive
same,Potency,[17],inactive
same,viability (% of control),[18],1.09%
same,"viability, percent of control",[19],28.8%
O=C(O)c1ccc(-c2cc3cccnc3c(-c3ccc4nonc4c3)n2)cc1,Potency,[20],inactive
same,Potency,[17],inactive
same,viability (% of control),[18],111%
same,"viability, percent of control",[19],91.1%
COc1ncc(-c2ccc3nccc(-c4ccnnc4)c3c2)cc1NS(=O)(=O)c1ccc(F)cc1F,Potency,[20],1.05 µM (active)
same,Potency,[17],11.9 µM (active)
same,viability (% of control),[18],1.53%
same,"viability, percent of control",[19],4.41%
